The molecules below were run on Scedosporium aurantiacum CBS 136046 (assay: growth inhibition relative to DMSO control (OD600); higher = more antifungal activity, active = 80 or more; extreme values may be limits of the assay). Conditions: 5 µM; 72 h; 37 °C.
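Note: conidia screened in RPMI 1640 medium under 5% CO2, growth read by spectrophotometer, medium with 0.5% DMSO serving as the untreated reference.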

Growth inhibition, inactive:
Cc1ccc(Oc2ccccc2-c2csc(N=C3NCCCN3)n2)c(C)c1 68%
CC(C)Cn1c(=O)n(C)c(=O)c2c(-c3cncn3C)n(Cc3cccc4ccccc34)nc21 29%
Cc1cc(CCOc2c(C)cc(-c3nnn(C)n3)cc2C)on1 3.61%
CCOCc1nc2c(N)nc3ccccc3c2n1CC(C)(C)O 14.6%
C[C@H](Cn1cnc2c(N)ncnc21)OCP(=O)(O)O 13.7%
COC(=O)Nc1nc2cc(Sc3ccccc3)ccc2[nH]1 0.273%
OC(Cn1cncn1)(Cn1cncn1)c1ccc(F)cc1F 29.9%
NCc1ccc(S(N)(=O)=O)cc1 9.4%
CNc1nc(=O)[nH]cc1F 2.45%
COC(=O)Nc1nc2cc([S+]([O-])c3ccccc3)ccc2[nH]1 (stereo unspecified) 0.624%
O=C(CSc1nnc(Br)n1-c1ccc(C2CC2)c2ccccc12)Nc1ccc(C(=O)O)cc1Cl 18.4%
CCCCc1ccc(-c2nc(C)c(C(=O)OC)s2)cc1 12.4%
Cc1c[nH]c(=O)nc1NCc1ccccc1 10.8%
NC1C2CC3CC(C2)CC1C3 (stereo unspecified) 23.6%
CSC[C@H]1CN(Cc2c[nH]c3c(N)ncnc23)C[C@@H]1O 10.5%
CC(C)/N=c1\cc2n(-c3ccc(Cl)cc3)c3ccccc3nc-2cc1Nc1ccc(Cl)cc1 24.6%
Oc1c(C(Nc2nc3ccccc3s2)c2ccc(OC(F)F)cc2)ccc2cccnc12 (stereo unspecified) 12%
Cc1oncc1C(=O)Nc1ccc(C(F)(F)F)cc1 15.6%
COc1ccc(NC(=O)c2cc3ccccn3n2)cc1 36.8%
NC(=O)c1cnc2ccc(S(=O)(=O)c3ccccc3)cc2c1Nc1ccc(O)cc1 32.1%
OB1OCc2c1ccc(Cl)c2F 0.00748%
CC(C)(C)c1ccc(C(=O)NC(=O)N2CCCc3ccccc32)cc1 0.0285%
COc1cc(C(C(=O)NC2CCCCC2)N(C(=O)Cc2c[nH]c3ccccc23)c2ccc(C(C)C)cc2)cc(OC)c1OC (stereo unspecified) 6.79%
Cc1[nH]c2ccccc2c1CCNCc1ccc(/C=C/C(=O)NO)cc1 26.8%
NC(=S)N/N=C/c1ncccc1N 23.2%
C[C@@H](O)[C@H](N)C(=O)NS(=O)(=O)c1cccc(-c2ccc3[nH]ncc3c2)c1 21%
